Source: PubChem BioAssay (NMMLSC)
AGP1 TOR yeast = modulators of AGP1-GFP expression in yeast TOR pathway, primary screen, cell-based, multiplex flow cytometry, S. cerevisiae, MLPCN library. 3 h; GFP as percent of DMSO wells. GFP response vs DMSO, % at 10 µM. 320,000 tested, 0.02% active. AID 2066, 2009;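 active means GFP response relative to DMSO above a set limit, near screen average plus 3 SD, cut at about 150% in these data; inconclusive means fewer than 70 cells counted for the yeast strain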;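 further: median GFP channel fluorescence of the gated AGP1 strain per well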
CIT2-GFP yeast = modulators of CIT2-GFP expression in yeast, primary screen, S. cerevisiae, GFP fusion, multiplex flow cytometry, MLPCN library | S. cerevisiae CIT2-GFP strain, 3 h; 100 means same as DMSO wells | GFP response vs DMSO, % at 10 µM | 320,000 tested, 0.065% active | AID 2029, 2009;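 active means GFP response relative to DMSO above a set limit, near the screen mean plus 3 SD, cut at about 150% in these data; inconclusive means Fewer than 70 cells measured for a yeast strain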;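 further: ratio of well median GFP fluorescence to mean of DMSO wells on the plate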
LAP4-GFP MLPCN = modulators of LAP4-GFP expression in yeast, primary screen, S. cerevisiae, multiplex flow cytometry, MLPCN library. AID 2023, 2009. 320,000 tested, 0.34% active. 3 h; median GFP as percent of DMSO wells. GFP response vs DMSO, % at 10 µM;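 active means GFP response vs DMSO above a set limit, about the screen mean plus 3 SD, cut at about 150% in these data; inconclusive means under 70 cell events counted for the yeast strain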
MEP2-GFP yeast = modulators of MEP2-GFP levels in yeast, primary screen, S. cerevisiae, multiplex flow cytometry, MLPCN library; S. cerevisiae MEP2-GFP strain, 3 h; 100% = DMSO control level; GFP response vs DMSO, % at 10 µM; 330,000 tested, 0.51% active;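 active means GFP response versus DMSO above a set limit, roughly screen mean plus 3 SD, cut at about 180% in these data; inconclusive means fewer than 70 cells counted for a yeast strain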;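 further: median GFP fluorescence of the barcode-gated MEP2-GFP cells per well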
RPL19A TOR yeast = RPL19A-GFP expression modulators in yeast, primary screen, cell-based, S. cerevisiae, multiplex flow cytometry, MLPCN; percent response vs DMSO, % at 10 µM; S. cerevisiae RPL19A-GFP strain, 3 h; hits give low values; AID 2025, 2009; 330,000 tested, 0.3% active;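 active means percent response vs DMSO below 50%; inconclusive means fewer than 70 events counted for the yeast strain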;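 further: median channel GFP fluorescence of the barcoded RPL19A-GFP strain; ratio of sample median GFP to plate DMSO average so 100% = DMSO; lower means less RPL19A-GFP as with rapamycin TOR inhibition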
* marks the source's active call; other numbers are inactive results; ? = inconclusive; · = not tested or not shown; + = active, no number; [ ] = remark or other dose. An excerpt weighted towards active compounds, which were near 0.89% of everything screened.

SMILES	AGP1 TOR yeast	CIT2-GFP yeast	LAP4-GFP MLPCN	MEP2-GFP yeast	RPL19A TOR yeast
CCOc1c(Br)ccc2c1sc1nc[nH]c(=O)c12	27	105	105	183*	·
CCOc1cccc(/C=C(\C#N)C(=O)NC2CC2)c1	101	90	141	93	96
CC1CCN(c2nc3c(=O)[nH]c(N)nc3n2[C@@H]2O[C@H](CO)[C@@H](O)[C@H]2O)CC1	?	?	99	+[may fluoresce violet]	86
CCN(CCCNC(=O)c1nn(C)c2c1CS(=O)(=O)c1ccccc1-2)Cc1ccccc1	102	104	114	100	100
CCOC(=O)c1c(C)[nH]c(C(=O)COC(=O)c2[nH]c(C)c(C(C)=O)c2C)c1C	108	113	110	107	103
COc1ccc(CN(C(=O)c2snc(C(N)=O)c2N)C(C(=O)NC2CCCC2)c2cc(OC)ccc2OC)cc1 (stereo unspecified)	?	?	74	302*[may fluoresce violet]	41*[may fluoresce violet]
O=S(=O)(c1cccc(S(=O)(=O)N2CCOCC2)c1)N1CCCCC1	?	?	84	279*[may fluoresce violet]	40*[may fluoresce violet]
Cc1cccc(C2=NC(C(F)(F)F)(C(F)(F)F)c3c(n(-c4ccc(F)cc4)c(=O)[nH]c3=O)N2)c1	?	?	94	222*[may fluoresce violet]	59
COc1ccc(CNC(=O)CN(C(=O)CCC(=O)Nc2nccs2)c2ccccc2C)cc1	100	100	100	97	100
OCC(O)C1OC(Nc2ccc(Cl)cc2)C(O)C1O (stereo unspecified)	?	?	115	310*[may fluoresce violet]	56
COc1ccccc1CNC(=O)C1CCN(S(=O)(=O)c2ccc3nc4c(c(C(=O)O)c3c2)CCCC4)CC1	?	?	50	258*[may fluoresce violet]	35*[may fluoresce violet]
CC(=O)Nc1cccc(NC(=O)CS(=O)(=O)c2cn(CC(=O)N3CCOCC3)c3ccccc23)c1	90	84	93	86	87
O=C(c1nc2nc(-c3ccccc3)cc(C(F)(F)F)n2n1)N1CCOCC1	·	?	100	548*[may fluoresce violet]	49*[may fluoresce violet]
Cc1ccc2c(c1)N(CCCC(=O)NCC1COc3ccccc3O1)C(=O)CO2 (stereo unspecified)	96	90	108	99	96
COc1ccc(C2=Nn3c(nnc3-c3ccccc3OC)SC2)cc1OC1CCOC1 (stereo unspecified)	109	111	100	103	114
CC(=O)Nc1ccc(N(C(=O)CNC(=O)c2ccco2)C(C(=O)NCc2ccco2)c2ccccc2F)cc1 (stereo unspecified)	98	109	89	104	103
Cc1cc(C)c2ccc(=O)n(CC(=O)N/N=C/c3ccccc3Cl)c2n1	102	89	103	95	94
CC1=CC(c2ccccc2)n2nc(N3C(=O)C4CC=CCC4C3=O)nc2N1 (stereo unspecified)	·	?	101	448*[may fluoresce violet]	44*[may fluoresce violet]
Cc1c(C(=O)OC(C)CCN(C)C)oc2ccccc12 (stereo unspecified)	19	?	91	176*[may fluoresce violet]	55
Cn1ncc(N=Cc2c(O)ccc3ccccc23)c1C(=O)Nc1cccc(Cl)c1	·	97	100	102	95
COc1ccc(C(=O)Nc2c(N)nc[nH]c2=O)cc1	·	·	·	181*	65
COc1ccccc1C(=O)Nc1ccnn1C1CCN(Cc2cnc(N(C)C)s2)CC1	100	104	98	104	104
C=CC[C@H](CC(=O)NCCO)C(=O)N[C@@H](COC(=O)[C@@H](CC=C)Cc1ccc(F)cc1)Cc1ccccc1	109	101	109	102	101
CCOC(=O)N1C(=O)[C@](CC)(c2ccccc2)N1C(=O)OCC	91	99	108	94	91
Cc1ccc(Nc2cc(C)nn2-c2nc(C)cc(=O)[nH]2)cc1	79	96	152*	122	69
O=C(CCN=C1NS(=O)(=O)c2ccccc21)Nc1ccc(F)cc1Cl	102	91	103	96	96
COc1cccc(/C=N/Nc2nc(Nc3ccc([N+](=O)[O-])cc3)nc(N3CCCC3)n2)c1O	106	102	105	108	102
O=C(O)c1cccc(-n2cccc2/C=C\[N+](=O)[O-])c1	102	110	103	98	96
COc1ccc(S(=O)(=O)N2CCN(C(=O)NCc3ccc(C)cc3)CC2)cc1	101	101	95	101	96
COC(=O)NC1CCC(CC2CCC(NC(=O)OC)CC2)CC1 (stereo unspecified)	99	121	212*	698*	98
